These results are taken from PubChem BioAssay (EPA / NIEHS).

Each structure is given as a SMILES string. Inconclusive results are not listed. Activity calls are given as the source filed them. Rule for the calls, unless noted: active = hit-call score of the fitted dose curve at least 0.9, where 1 is the maximum; inactive = score below 0.9.

A short description of experiment [1]: IUF_NPC1_cytotoxicity_72hr: Cytotoxicity Assessment at 72 hours in the Leibniz Research Institute for Environmental Medicine (IUF) Neural Progenitor Cell Proliferation Assay (NPC1) (AID 2284332; active = hit-call score of the fitted dose curve at least 0.9, where 1 is the maximum;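 note: rising LDH signal means more cytotoxicity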). The method, boiled down: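 Membrane-integrity loss is scored from LDH released into the medium, detected as resorufin fluorescence, with activity fitted upward relative to baseline. Test material stays on human fetal-derived progenitor spheres for 72 h.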

The subject of experiment [2] is SRY-box transcription factor 17 (SOX17) Protein Expression, Deisenroth Lab, SOX17 (gene 64321). As to the kind of experiment: CCTE_Deisenroth_DEVTOX-GLR_legacy_Sox17: (Legacy) CCTE's DevTox GLR-Endo Assay Evaluation of SRY-box transcription factor 17 (SOX17) Protein Expression, Deisenroth Lab (AID 2284341). To be noted: actives raise or lower the signal. The method, boiled down:
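RUES2-GLR human pluripotent cells differentiated toward endoderm for 48 h, dosed twice at 24 h intervals (1 nM–200 uM, 10 points). Imaging gives % SOX17+ cells (intensity >5x BMAD above pluripotent control median); bidirectional fit versus 0.2% DMSO.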

Experiment [3] deals with SRY-box transcription factor 2 (SOX2) Protein Expression, Deisenroth Lab, SOX2 (gene 6657). The experiment can be described thus: CCTE_Deisenroth_DEVTOX-GLR_legacy_Sox2: (Legacy) CCTE's DevTox GLR-Endo Assay Evaluation of SRY-box transcription factor 2 (SOX2) Protein Expression, Deisenroth Lab (AID 2284346). The method, boiled down: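 Percent Sox2-positive cells was scored by high-content imaging of 5 fields per well. Positivity cutoff was 5x BMAD over the directed endoderm control, and the DMSO median was subtracted. Cells were RUES2-GLR, dosed twice at 24-h intervals over 48 h of differentiation (1 nM-200 uM).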

Experiment [4] is described as follows: Tanguay_ZF_120hpf_MO24: Oregon State University Tanguay Lab 24 Hour Post-fertilization zebrafish Assay for Mortality (AID 2284389). The method, boiled down:
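Embryo death at 24 hpf was recorded as present or absent in Tropical 5D zebrafish, dechorionated at 4 hpf and dosed statically from 6 hpf (28C, 0.64% DMSO); 5 uM trimethyltin chloride served as positive control.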

Turning to `Cc1c(C(=O)c2c[nH]n(C)c2=O)ccc(S(C)(=O)=O)c1C1=NOCC1`, the call in experiment [1] was inactive. For the compound `CCCCNS(=O)(=O)c1ccccc1`, in experiment [1], the compound was classed as inactive.

For `CC1(C)[C@@H]2CC[C@@]1(C)C(=O)C2`, the call in experiment [2] and in experiment [3] was inactive. On to `O=C(O)C(F)(F)C(F)(F)C(F)(F)C(F)(F)C(=O)O`, for which the compound was classed as inactive in experiment [4]. `C[N+](C)(C)CCCNS(=O)(=O)C(F)(F)C(F)(F)C(F)(F)C(F)(F)C(F)(F)C(F)(F)C(F)(F)C(F)(F)F`: the compound was classed as inactive in experiment [4].
